PostGolgi ctrl = inhibits growth of the yeast control strain; efflux-deficient yeast background strain, growth absorbance A615, 16 h; inhibition, % at 10 µM; hit rate 5% among 98,000; AID 738
Pyk2 oligo antag = Pyk2 (human) oligomerization antagonism | Q293 cells, Pyk2 FERM NanoBiT luminescence; stronger effect = lower value | z-score (the deposit names both 25 µM and 10 µM) | hit rate 0.83% among 99,000;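 active = Z-score of -3 or lower, scaled per plate to the spread of control and sample wells; inactive = z-score above -3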;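 also: negative z-score means lost luminescence so less FERM oligomerization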
Cav3 T inh = human Cav3.2 channel inhibition, primary screen | O95180 | Cav3.2-expressing cells, Fluo-4 calcium fluorescence FDSS; stronger effect = lower value | B-score at 10 µM | hit rate 4% among 100,000 | AID 449739;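 active = single-dose well whose peak fluorescence ratio is a statistical outlier from its plate by either plate-standardised score or position-corrected B-score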
PostGolgi yeast = growth inhibition of a yeast mutant, post-Golgi transport screen; post-Golgi transport phenotypic cell assay; inhibition, % at 10 µM; hit rate 0.9% among 98,000;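 also: yeast cells grown in 1536-well plates; yeast grown about 18 h at 30C before absorbance read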
Numbers without * were called inactive; · = no result given. A selection: hits, their analogues and other compounds. The true share with any hit is near 8%. Rule as the data show it, unless noted: active = inhibition above about 30%; inactive = the rest.

SMILES | PostGolgi ctrl | Pyk2 oligo antag | Cav3 T inh | PostGolgi yeast
Cc1ccc2c(c1)c1ncnc(N3CCC4(CC3)OCCO4)c1n2C | 19 | · | · | -2
Cc1nnc(SCc2nc3ccccc3[nH]2)s1 | 7 | -0.19 | -0.15 | -4
Cc1cc(N2CCN(c3ccccc3)CC2)nc(-c2ccccc2)n1 | 67* | -0.38 | 0.45 | -1
CSc1ncc(Cl)c(C(=O)C(C#N)c2nc3c(C)cc(C)cc3c(=O)[nH]2)n1 (stereo not given) | 22 | -3* | -7* | -2
CCc1nc(C)cn1S(=O)(=O)c1cc(C)c(OC)cc1C | 0 | · | -3.8* | -2
CCOC(=O)Cc1csc(SC(C)C(=O)Nc2ccc(NC(C)=O)cc2)n1 (stereo not given) | 6 | 0.97 | 0.19 | 5
O=C(NCc1cccnc1)c1nnc(Cc2ccc(F)cc2)o1 | 40* | · | · | 8
CCN(CC)CCN(Cc1cc2cc(C)ccc2[nH]c1=O)C(=O)Nc1ccccc1OC | -6 | 0.49 | 0.15 | -3
CCOC(=O)c1cccc(NC(=O)CSc2nnc(COc3ccccc3C)o2)c1 | 4 | -1.2 | 0.87 | -2
CN1CCc2c(sc3ncn4nc(-c5ccccc5O)nc4c23)C1 | -4 | · | · | 5
O=S(=O)(c1cccc(-c2nc3ccccc3s2)c1)N1CCCC1 | 34* | -2.1 | -3.1 | 10
C=CCSc1nc(N)c(C#N)c(-c2ccc(C)cc2)c1C#N | 8 | -3.5* | 0.47 | 3
O=C(CCN1C(=O)c2ccncc2C1=O)Nc1ccc(F)cc1 | 0 | 0.69 | 1 | -1
CN(C)C(=O)CSc1nnc(C23CC4CC(CC(C4)C2)C3)o1 | 15 | 0.15 | 0.6 | 4
CC(=O)Nc1cccc(N2CCCC2=O)c1 | 11 | 0.18 | -0.0045 | 10
Cc1cccc(N(CC(=O)NCC2CCCO2)C(=O)CCC(=O)Nc2cc(C)on2)c1 (stereo not given) | 12 | -0.11 | -0.69 | -4
CC(C)CC(=O)NC(NCC1CCCO1)C(Cl)(Cl)Cl (stereo not given) | -4 | 0.2 | 0.34 | 1
CCS(=O)(=O)/N=C(\N)c1ccccc1 | -7 | 1.2 | · | 25
CCOC(=O)CSC1=C(C#N)C(c2ccc(C)cc2)C(C(=O)OC)C(=O)N1 (stereo not given) | 8 | 0.57 | 0.85 | -2
O=c1[nH]c2ccccc2n1CCCSc1cnc2ccccc2n1 | 43* | -0.79 | -4.2 | 5
O=C1NC(CCc2ccccc2)C(=O)N1Cc1ccccc1Cl (stereo not given) | · | -0.37 | · | ·
CN1CCN(c2cc(=O)n(Cc3ccc(F)cc3)c(=O)[nH]2)CC1 | 2 | · | 1.6 | -1
CCOc1ccc(OCC)c(NC(=O)CN(c2ccc(C)cc2)S(=O)(=O)c2c(C)noc2C)c1 | 5 | -1.1 | -3.4 | -1
CC(C)OP(=O)(OC(C)C)C(NC(=O)c1cccc([N+](=O)[O-])c1)C(N)=O (stereo not given) | 2 | -0.94 | 0.0035 | -1
CS(=O)(=O)c1nc(-c2ccco2)cc(C(F)(F)F)n1 | 48* | · | 0.28 | 0
SMILES | PostGolgi ctrl | Pyk2 oligo antag | Cav3 T inh | PostGolgi yeast
Cc1sc2nc3n(c(=O)c2c1C)NC(=O)CC3 | -2 | 0.26 | 0.67 | -2
C=CCn1c(N)c(C(=O)OC(C)CC)c2nc3ccccc3nc21 (stereo not given) | 38* | -0.08 | -1.6 | -2
CC(C)(C)c1ccc(OCCNC(=O)c2ncn[nH]2)cc1 | 3 | -0.21 | -0.69 | 13
CN(C(=O)c1cccc(C#N)c1)c1nnc(-c2cnccn2)s1 | -4 | 0.17 | 0.27 | 18
CCn1c(SCC(=O)Nc2nc(-c3ccccc3)cs2)nnc1-c1ccccc1O | 42* | -3.1* | · | 3
Cc1ccc(-c2csc(NC(=O)c3cccc(N4C(=O)CCC4=O)c3)n2)o1 | 7 | · | -5.2* | -4
CCOC(=O)c1c(-c2ccccc2)csc1NC(=O)c1cc2ccccc2oc1=O | · | 0.42 | · | ·
COc1ccc(/C=N/NC(=O)c2nc(-c3ccccc3)cc(-c3ccccc3)n2)cc1OC | 32* | -2.7 | 0.1 | 3
N#Cc1nc(-c2cccs2)oc1NCc1ccc2c(c1)OCO2 | 13 | -0.43 | -5.6* | -2
CCCCN1C(=O)C(NC(=O)C2CC2)(C(F)(F)F)C2=C1CC(C)(C)CC2=O (stereo not given) | 16 | -0.01 | 1 | 4
COC(=O)C(Cc1ccccc1)NC(=O)CSc1nc(N)cc(=O)[nH]1 (stereo not given) | 2 | -0.67 | 1 | 4
Cc1ccc(C(=O)COC(=O)CCC(=O)NC2CCCCC2)cc1C | 10 | 1 | -3.5 | -8
C/C=C/C=C/C(=O)[C@@H]1[C@@H]([C@]2(C)OC(=O)C(C)=C2O)[C@H]2/C(=C(O)/C=C/C=C/C)C(=O)[C@]1(C)C(=O)C2(C)O (stereo not given in full) | · | · | 1.8 | ·
CCOC(=O)C(=CNc1ccc(C)cc1C)C(=O)OCC | 20 | -3.2* | -0.71 | 7
CCCCC(CC)COC1(c2ccccc2)OC(=O)c2ccccc21 (stereo not given) | -1 | -0.74 | -3.1 | 0
CCOC(=O)C(NC=O)(NC(C)(C)C)C(=O)OCC | 12 | -0.61 | -0.15 | -2
O=[N+]([O-])c1ccc2c(c1)C(N1CCOCC1)/C(=C/COc1ccc(Cl)cc1Cl)O2 (stereo not given) | 27 | 1.2 | -3.6* | -2
CC(C)COC(=O)NCCOC(=O)Nc1cccc(Cl)c1 | 7 | 1.1 | -5.7* | -6
O=C(OCc1ccccc1)c1cccc(-c2nnn(Cc3ccccc3)n2)c1 | -1 | -0.18 | -4.1* | 8
Cc1ccc(O)c(-c2cc(C(F)(F)C(F)F)[nH]n2)c1 | 17 | -1.7 | -2.6 | 12
Cc1ccc(Cn2nc(C)c(NC(=O)c3cc(-c4ccc5c(c4)OCO5)on3)c2C)cc1 | 13 | · | -5.3* | -2
Cc1cccc(C)c1NC(=O)CSc1nnc(CCCCCNC(=O)OC(C)(C)C)o1 | 6 | 0.38 | -0.7 | 12
CCn1c(SCC(=O)NCCc2ccc(F)cc2)nnc1-c1cccs1 | 5 | -0.52 | 0.68 | 6
CCN(CC)c1ccc2c(c1)OC(N)=C(C#N)C2c1cccnc1 (stereo not given) | 17 | -2.2 | -11* | 11
COc1ccccc1CO/N=C/NC(=O)c1c(OC)ccnc1Oc1ccc(F)cc1 | 51* | 0.8 | -0.66 | -29
SMILES | PostGolgi ctrl | Pyk2 oligo antag | Cav3 T inh | PostGolgi yeast
Cc1ccc(S(=O)(=O)N2Cc3ccccc3CC2C(=O)Nc2ccc3c(c2)OCO3)cc1 (stereo not given) | 17 | -1.9 | -4.5* | 1
CCOc1ccccc1NC(=O)N1CCCC1C(=O)Nc1ccc(-n2cnnn2)c(C)c1 (stereo not given) | -8 | 0.13 | 0.13 | -9
O=c1c2nnn(Cc3ccccc3)c2ncn1-c1ccccc1 | 34* | 0.67 | 0.25 | -3
CCC(Sc1nnnn1-c1ccccc1)C(=O)NC(C)c1ccccc1 (stereo not given) | 13 | -1.8 | -4.9* | 2
N#Cc1ccccc1NCc1ccccc1 | 32* | 0.6 | -0.46 | -2
COc1c(C(O)CC(C)C)ccc2c1C(=O)OCc1cc(C)cc(O)c1O2 (stereo not given) | · | · | -2.9 | ·
COCCNC(=O)c1onc(CSc2ccc(F)c(F)c2)c1C(=O)NCCOC | · | · | 1.2 | ·
Cc1ccc(Cl)cc1N1CCN(Cc2nnnn2C2CCCCC2)CC1 | 58* | -0.98 | -5.2* | 5
Cc1ccc(Cn2c(NS(=O)(=O)c3ccccc3)nc3ccccc32)cc1 | 15 | -1.4 | -1.9 | -2
CCN1CCc2c(C#N)c(NCc3ccccc3)nc(N(CC)CC)c2C1 | 5 | -1.1 | -4.2* | -2
Cc1ccccc1N1C(=O)N(c2cccc(C(F)(F)F)c2)C2CS(=O)(=O)CC21 (stereo not given) | 39* | -0.56 | -0.61 | 6
COc1ccc(S(=O)(=O)N(CC(=O)N/N=C/c2cccs2)c2ccc(C)cc2)cc1OC | -3 | -2.5 | -6.1* | 17
